ELG1 repair inh – inhibitors of ELG1-dependent DNA repair in HEK293T cells; AID 504467; HEK293T ELG1-luciferase reporter, luminescence, 16 h; DNA damage induced by 5-fluorouridine; Potency, µM (series often up to 46.1 µM), inactives show at the highest dose activity change, negative = inhibition, usual class: inhibitors; 2.3% of 330,000 active; further: potency means the concentration at half of the fitted maximal effect; nearly all actives have a fitted effect of over 55% in size
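Step one: seed 2,000 cells per well. Step two: pin-transfer compound or DMSO alongside 5-fluorouridine. Step three: incubate 16 hr, 37 °C, 5% CO2. Step four: add ONE-Glo, wait 30 min, read luminescence.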
Sfp PPTase inh – inhibitors of Bacillus subtilis Sfp phosphopantetheinyl transferase; Q9F4F7; Biochemical Sfp PPTase activity, qHTS; Potency, µM, for inactives: largest response in the series, negative = inhibition, usual class: inhibitors; 3.5% of 310,000 active;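 further: the enzyme is Sfp with the accession as filed and its product quenches rhodamine fluorescence; potency means the concentration at half of the fitted maximal effect; 0% = enzyme reaction without inhibitor and -100% = no enzyme wells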
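Reaction rates are the 30-min fluorescence difference (ex 525, em 598 nm) in wells containing 15 nM Sfp, 5 uM rhodamine-CoA and 12.5 uM BHQ-2-YbbR at pH 7.6 with 10 mM MgCl2.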
Giardia killer – kills Giardia lamblia. Giardia lamblia trophozoite viability. activity change, % at 7.66 µM, hits read low. 0.15% of 340,000 active; in the data active means activity change below about -80%; inconclusive means between about -30% and that limit;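 further: parasites exposed to compound for two days anaerobically before the ATP read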
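Luminescence from cellular ATP indicates surviving trophozoites (100 cells/well) following 48 hrs anaerobic compound treatment at 37 deg C; signal develops 15-30 min at room temperature.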
Coupling enz – coupling enzyme interference in Giardia aldolase counter-screen; 0.67% of 290,000 active; activity change, negative = inhibition, % at 58.2 µM, hits read low; coupling enzyme system counterscreen, AmpLite Red fluorescence; in the data active means activity change below about -30%
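Fluorescence at 525 nm excitation and 598 nm emission measured inhibition of the coupled detection system without aldolase. Compounds (at 57.5 uM final) were preincubated 10 min at room temperature with coupling enzyme reagent before a 20 min substrate/AmpLite Red step.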
* marks the source's active call; other numbers are inactive results; ? = inconclusive; · = not tested or not shown. Shown are actives, neighbours in structure and some others; about 5.5% of the full set was active somewhere. Unless noted, the call rests on the fitted dose curve; in most records, active means well fitted curve in the direction sought with a large enough effect; inconclusive means small, poorly fitted or top-dose-only effect, or another doubt; inactive means no such curve, though single readings can be large; an effect the other way counts as inactive or inconclusive. Unless noted, on the % scale 0 is the no-effect control and ±100 the full control effect.

SMILES	ELG1 repair inh	Sfp PPTase inh	Giardia killer	Coupling enz
Cc1ccc(NS(=O)(=O)c2ccc(CCC(=O)NC3CC3)cc2)cc1	-0.5%	5.4%	-5.8	5.5
Cc1ccc(NC(=O)CNc2cccc(Br)c2)cc1S(=O)(=O)N1CCOCC1	23.1µM*	·	10.4	·
CN1CCN(C(=O)/C(=C/c2cn(S(=O)(=O)N(C)C)c3ccccc23)NC(=O)c2ccccc2)CC1	-19.9%	6.4%	13.5	1.8
CCCN1C2CCCC1CC(NC(=O)C1CCCCC1)C2 (stereo not given)	-2.1%	13.6%	-14.2	1.5
Cc1c(NC(=O)Nc2cc(F)c(F)cc2Cl)c(=O)n(-c2ccccc2)n1C	·	·	-5.5	·
CCCc1c(C)nc2ccccc2c1SCCC#N	23.1µM*	-16.9%	-0.3	-2.1
COc1cccc(CN2C(=O)C(C)N(C(=O)c3ccccc3)c3ccccc32)c1 (stereo not given)	?	1.6%	-0.4	-1.3
C/C(CCC(=O)OC[C@@H]1O[C@H](C#Cc2ccccc2)C=C[C@@H]1Oc1ccc(C)cc1)=N/O[C@@H](C)c1cc(-c2c(C)cc(C)cc2C)no1	·	-6.8%	·	1.1
CN1/C(=C\C(=O)c2cccs2)Sc2ccccc21	?	50.1µM*	-16.2	-15.6
CCN(C[C@H]1N[C@@](Cc2ccccc2)(C(=O)OC)[C@H]2C(=O)N(Cc3ccccc3)C(=O)[C@@H]12)C(=O)COc1ccccc1	4.5%	·	3.4	·
CN(C)c1nc(OCCNC(=O)Nc2ccc(Cl)cc2)nc(N(C)C)n1	7.3µM*	-2.0%	12.5	2.6
Nc1c(C(=O)Nc2ccc(Br)cc2)sc2nc(-c3ccco3)ccc12	8.4%	10µM*	-11.5	1.0
Cc1cccc(-n2nc3c(c2NC(=O)c2ccco2)CSC3)c1C	12.7%	39.8µM*	-2.3	0.0
Cc1nn(-c2ccccc2)c(C)c1/C=N\N1CCN(c2ccc(Cl)cc2)CC1	?	25.1µM*	5.0	1.0
Cc1cc(/C=C(/C#N)c2nc3ccccc3[nH]2)c(C)n1-c1cccc([N+](=O)[O-])c1	14.6µM*	5.1%	?	0.5
Cc1ccc(NC(=O)COc2ccc(-c3nnco3)cc2)cc1S(=O)(=O)N1CCOCC1	18.3µM*	9.2%	19.1	0.7
COc1cc(NC(=S)N2CCN(CCO)CC2)c(OC)cc1Cl	17.9%	-5.7%	6.3	-1.7
Cc1ccc(C(C(=O)NC2CCCCC2)N(CC2CCCO2)C(=O)CNC(=O)c2cccs2)cc1 (stereo not given)	-10.4%	12.7%	1.1	0.8
Cc1ccc(O)c(NC(=O)c2onc(C)c2Cl)c1	?	5.5%	-15.8	-0.7
Cc1cccc(C=NOCCc2ccccc2)n1	·	·	6.2	·
COc1ccccc1NC(=O)c1ccc(NC(=O)COC(=O)c2cccnc2Cl)cc1	-0.8%	·	-12.2	·
COc1ccc(-c2nc(CN3CCN(C(=O)c4ccco4)CC3)c(C)o2)c(OC)c1C	11.6µM*	3.7%	-24.3	4.2
C#CCOCCOCCOCCNc1nc(N2CCN(C(=O)CCCCCCCCCCNC(=O)[C@H](CCCCN)n3cc(C)nn3)CC2)nc(N2CCN(C(=O)CCCCCCCCCCNC(=O)[C@@H]([C@H](C)O)n3cc(C)nn3)CC2)n1	14.1µM*	·	-16.3	·
COc1cccc(CNC(=O)CCCn2ccc3cc(S(=O)(=O)N4CCCC4)ccc32)c1	23.1µM*	-5.5%	2.1	0.7
CC(=O)c1ccc(N2CCN(C(=O)c3cc(S(=O)(=O)N4CCOCC4)ccc3C)CC2)cc1	10.4%	·	0.0	·
SMILES	ELG1 repair inh	Sfp PPTase inh	Giardia killer	Coupling enz
CN(C)c1ccc(NC(N)=S)cc1	2.7%	-19.6%	-17.8	0.3
Cc1c(Cl)cccc1NC(=O)C1C2C=CC(C2)C1C(=O)O (stereo not given)	-5.8%	-25.3%	12.1	-1.6
Cc1ccccc1SCC(=O)Nc1cc(C(F)(F)F)ccc1N1CCOCC1	?	·	-0.1	·
CCN(c1ccccc1)S(=O)(=O)c1ccc(C(=O)N2CCN(c3ccccc3)CC2)cc1	?	·	21.2	·
NC(Cc1ccc(O)c(O)c1)C(=O)O (stereo not given)	·	-80.9%	·	-30.4*
Cc1ccccc1C(=O)N1CCN(c2ccc(NC(=O)c3ccc([N+](=O)[O-])o3)cc2)CC1	?	17.1%	-90.5*	0.3
CCOc1ncccc1C(=O)Nc1cccc(S(=O)(=O)N2CCCCC2)c1	11.2µM*	·	-4.0	·
COc1cccc(NC(=S)N2c3ccccc3CC2C)c1 (stereo not given)	-1.5%	-5.8%	15.4	-0.7
COc1cc(NC(=O)CSc2ccc(-c3ccco3)nn2)cc(OC)c1	-5.3%	28.2µM*	-13.0	·
CCCc1nc2ccc(NC(=O)c3ccco3)cc2c(=O)n1Cc1ccccc1Cl	18.4µM*	1.3%	3.1	-1.0
Cc1ccc2cc(CN(Cc3ccc4c(c3)OCO4)Cc3nnnn3Cc3ccco3)c(=O)[nH]c2c1	?	25.1µM*	-4.2	0.4
COCCCn1c(SCC(=O)NC2CCCC2)nnc1-c1cccs1	-1.8%	-2.3%	-5.8	0.4
CSc1ncc(CN2CCC(C(=O)Nc3cccc(-c4cscn4)c3)CC2)cn1	23.1µM*	9.4%	0.4	·
CCN(CC)CCCC(C)n1c(-c2ccccc2)nc2c(N(CCOC)CCOC)nc(C)nc21 (stereo not given)	·	22.4%	·	4.7
O=C1/C(=C\c2ccc(O)c(O)c2)C(c2ccccc2)=NN1c1ccccc1	-5.1%	50.1µM*	9.0	-0.6
O=C(O)c1ccccc1CSc1ncccc1C(=O)O	0.3%	44.7µM*	5.3	0.5
COC(=O)NC(c1ccccc1)C1(C(=O)OC)C(=O)Cc2ccccc21 (stereo not given)	·	-1.6%	·	2.0
O=C(CN1CCc2ccccc2C1)N1CCN(S(=O)(=O)c2ccccc2)CC1	0.9%	16.5%	-9.3	2.9
O=C(CSc1ncc(-c2ccccc2)nn1)NCc1ccco1	-2.2%	4.3%	-9.6	-1.4
N#Cc1ccccc1OCC(=O)Nc1nnc(C2CC2)s1	?	·	-2.8	·
CCCn1nnnc1SCC(=O)Nc1sc(C)c(C)c1C#N	0.9%	50.1µM*	6.3	-4.4
O=C1OCCC1N(C(=O)C1CC1)c1cccc(Cl)c1 (stereo not given)	·	-6.4%	·	0.5
Cc1ccc(C(=O)n2c(=S)nc3ccccn32)cc1	?	?	·	2.9
COc1ccc(N(CC(=O)Nc2cccc(N(C)S(C)(=O)=O)c2)S(=O)(=O)c2ccccc2)cc1Cl	8.2µM*	9.8%	7.7	-3.0
COc1cccc(OC)c1C(=O)NC(=S)Nc1cc(-c2nc3ccccc3[nH]2)ccc1Cl	8.2µM*	-24.5%	14.6	5.5
CSc1nc2c(c(=O)[nH]c(=O)n2C)n1Cc1ccc(Cl)cc1	5.6%	20µM*	50.8	-1.5
COc1cc(CC(=O)Nc2nc(-c3ccccc3)c(C(C)=O)s2)cc(OC)c1OC	8.2µM*	2.4%	-0.9	0.9
O=C(Nc1cccc(-c2ccc(N3CCOCC3)nn2)c1)c1ccc([N+](=O)[O-])cc1	?	·	-1.9	·
Cc1cccc(N=C2NC(=O)S/C2=C\c2ccco2)c1	-21.5%	56.2µM*	-13.7	-0.6

High-throughput results (PubChem BioAssay)
